From PubChem BioAssay (EPA / NIEHS) come the findings set out here.

Read-out in experiment [1]: Interleukin-8 (IL8), CXCL8 (gene 3576)
The experiment is described as follows: BSK_CASM3C_IL8: BioMAP Diversity Plus: CASM3C Assay for Interleukin-8 (IL8) Biomarker Activity (AID 2283042).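 Further: IL-8 protein level quantified by ELISA.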 The note with it: primary human coronary artery smooth muscle cells; actives raise or lower the signal.

Read-out in experiment [2]: Human Leukocyte Antigen - DR isotype (HLADR), HLA-DRA (gene 3122)
The experiment is described as follows: BSK_CASM3C_HLADR: BioMAP Diversity Plus: CASM3C Assay for Human Leukocyte Antigen - DR isotype (HLADR) Biomarker Activity (AID 2283043).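 Further: cell-surface HLA-DR protein level quantified by ELISA.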 Particulars: primary human coronary artery smooth muscle cells; actives raise or lower the signal.

Read-out in experiment [3]: Macrophage colony-stimulating factor (MCSF), CSF1 (gene 1435)
Briefly: BSK_CASM3C_MCSF: BioMAP Diversity Plus: CASM3C Assay for Macrophage colony-stimulating factor (MCSF) Biomarker Activity (AID 2283044).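 Further: M-CSF protein amount quantified by ELISA after 24 h exposure.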 The note with it: primary human coronary artery smooth muscle cells; actives raise or lower the signal.

Read-out in experiment [4]: Low-density lipoprotein receptor (LDLR), LDLR (gene 3949)
The experiment is described as follows: BSK_CASM3C_LDLR: BioMAP Diversity Plus: CASM3C Assay for Low-density lipoprotein receptor (LDLR) Biomarker Activity (AID 2283045).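 Further: LDLR protein level on the cell surface quantified by ELISA.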 Particulars: primary human coronary artery smooth muscle cells; actives raise or lower the signal.

Read-out in experiment [5]: Monocyte Chemoattractant Protein-1 (MCP1), CCL2 (gene 6347)
Briefly: BSK_CASM3C_MCP1: BioMAP Diversity Plus: CASM3C Assay for Monocyte Chemoattractant Protein-1 (MCP1) Biomarker Activity (AID 2283046).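 Further: MCP-1 level quantified by ELISA 24 h after dosing.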 The note with it: primary human coronary artery smooth muscle cells; actives raise or lower the signal.

Experiment [6] is described as follows: BSK_CASM3C_Proliferation: Cell Proliferation Assessment in the BioMAP Diversity Plus: CASM3C Assay (AID 2283047).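 Further: sulforhodamine B total protein stain as relative cell number at 560 nm; sub-confluent cells exposed 48 h before staining; fitted both ways against DMSO so gain or loss of cell number.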 Particulars: primary human coronary artery smooth muscle cells.
Read-out in experiment [7]: Monokine induced gamma interferon (MIG), CXCL9 (gene 4283)
Briefly: BSK_CASM3C_MIG: BioMAP Diversity Plus: CASM3C Assay for Monokine induced gamma interferon (MIG) Biomarker Activity (AID 2283048).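 Further: MIG protein level measured by ELISA.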 Particulars: primary human coronary artery smooth muscle cells; actives raise or lower the signal.

Read-out in experiment [8]: serum amyloid A (SAA), SAA1 (gene 6288)
Briefly: BSK_CASM3C_SAA: BioMAP Diversity Plus: CASM3C Assay for serum amyloid A (SAA) Biomarker Activity (AID 2283049).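 Further: SAA protein level quantified by ELISA.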 Particulars: primary human coronary artery smooth muscle cells; actives raise or lower the signal.

Experiment [9] is described as follows: BSK_CASM3C_SRB: Viability Assessment in the BioMAP Diversity Plus: CASM3C Assay (AID 2283050).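 Further: total protein by SRB staining as cytotoxicity measure in parallel cultures; cells exposed to compound for 24 h.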 The note with it: primary human coronary artery smooth muscle cells.
Read-out in experiment [10]: Thrombomodulin, THBD (gene 7056)
Briefly: BSK_CASM3C_Thrombomodulin: BioMAP Diversity Plus: CASM3C Assay for Thrombomodulin Biomarker Activity (AID 2283051).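 Further: thrombomodulin protein level measured by ELISA 24 h after dosing.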 Particulars: primary human coronary artery smooth muscle cells; actives raise or lower the signal.

Read-out in experiment [11]: Tissue Factor, F3 (gene 2152)
Briefly: BSK_CASM3C_TissueFactor: BioMAP Diversity Plus: CASM3C Assay for Tissue Factor Biomarker Activity (AID 2283052).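 Further: cell surface tissue factor protein level read by ELISA.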 The note with it: primary human coronary artery smooth muscle cells; actives raise or lower the signal.

Read-out in experiment [12]: Urokinase-type plasminogen activator receptor (uPAR), PLAUR (gene 5329)
Briefly: BSK_CASM3C_uPAR: BioMAP Diversity Plus: CASM3C Assay for Urokinase-type plasminogen activator receptor (uPAR) Biomarker Activity (AID 2283054).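 Further: cell-surface uPAR protein level quantified by ELISA.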 The note with it: primary human coronary artery smooth muscle cells; actives raise or lower the signal.

Read-out in experiment [13]: Vascular cell adhesion molecule 1 (VCAM1), VCAM1 (gene 7412)
Briefly: BSK_CASM3C_VCAM1: BioMAP Diversity Plus: CASM3C Assay for Vascular cell adhesion molecule 1 (VCAM1) Biomarker Activity (AID 2283055).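 Further: VCAM-1 protein level quantified by ELISA on the cells.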 The note with it: primary human coronary artery smooth muscle cells; actives raise or lower the signal.

Read-out in experiment [14]: Collagen III, COL3A1 (gene 1281)
Briefly: BSK_hDFCGF_CollagenIII: BioMAP Diversity Plus: hDFCGF Assay for Collagen III Biomarker Activity (AID 2283056). The note with it: primary human foreskin fibroblasts; actives raise or lower the signal. Summed up:
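ELISA read-out of collagen III from human skin fibroblast cultures sampled 24 h post-dosing. Values were derived by bidirectional fitting relative to the DMSO vehicle control.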

Read-out in experiment [15]: Epidermal growth factor receptor (EGFR), EGFR (gene 1956)
Briefly: BSK_hDFCGF_EGFR: BioMAP Diversity Plus: hDFCGF Assay for Epidermal growth factor receptor (EGFR) Biomarker Activity (AID 2283057). Particulars: primary human foreskin fibroblasts; actives raise or lower the signal. Summed up:
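ELISA readout of EGFR on human dermal fibroblasts (primary foreskin cells), 24 h post-dosing; bidirectional curve fit vs DMSO baseline, gain or loss of signal scored.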

Read-out in experiment [16]: Interleukin-8 (IL8), CXCL8 (gene 3576)
Briefly: BSK_hDFCGF_IL8: BioMAP Diversity Plus: hDFCGF Assay for Interleukin-8 (IL8) Biomarker Activity (AID 2283058). The note with it: primary human foreskin fibroblasts; actives raise or lower the signal. Summed up: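 Cells used are human skin primary fibroblasts. Chemical is added, cultures run 24 h, then IL-8 is quantified by ELISA, and gain or loss versus DMSO control is fitted in both directions.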

Experiment [17] in a line: BSK_hDFCGF_Proliferation: Cell Proliferation Assessment in the BioMAP Diversity Plus: hDFCGF Assay (AID 2283059).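 Further: curves fitted for both rise and fall of signal versus DMSO baseline.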 Particulars: primary human foreskin fibroblasts. Summed up:
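Primary human foreskin fibroblasts, sub-confluent; […]; 10% TCA fix, 0.1% SRB stain, A560 total protein. Gain/loss fitted bidirectionally vs DMSO control.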

Read-out in experiment [18]: Macrophage colony-stimulating factor (MCSF), CSF1 (gene 1435)
Briefly: BSK_hDFCGF_MCSF: BioMAP Diversity Plus: hDFCGF Assay for Macrophage colony-stimulating factor (MCSF) Biomarker Activity (AID 2283060). Particulars: primary human foreskin fibroblasts; actives raise or lower the signal. Summed up: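 Primary human foreskin fibroblasts dosed with chemical; 24 h later, M-CSF quantified by ELISA; curves fitted in both directions vs DMSO negative control.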

Experiment [19] can be described thus: BSK_hDFCGF_SRB: Viability Assessment in the BioMAP Diversity Plus: hDFCGF Assay (AID 2283061).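 Further: cells exposed to compound for 24 h before the read.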 Particulars: primary human foreskin fibroblasts. Summed up:
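Readout is SRB absorbance at 560 nm, reflecting total protein in parallel cultures of human foreskin fibroblasts harvested 24 h after chemical dosing. Activity was fitted bidirectionally relative to DMSO.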

Read-out in experiment [20]: Interferon-gamma inducible Protein 10 (IP10), CXCL10 (gene 3627)
The experiment is described as follows: BSK_hDFCGF_IP10: BioMAP Diversity Plus: hDFCGF Assay for Interferon-gamma inducible Protein 10 (IP10) Biomarker Activity (AID 2283053). The note with it: primary human foreskin fibroblasts; actives raise or lower the signal. The method, boiled down: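 ELISA read-out of IP-10 (CXCL10) from primary human skin fibroblasts, 24 h after compound addition. Gain or loss of signal versus DMSO baseline, bidirectional curve fitting.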

Activity calls are given as the source filed them. How the source made its calls: active means hit-call score of the fitted dose curve at least 0.9, where 1 is the maximum; inactive means score below 0.9.

`Cc1ccc(C(C)C)cc1`: the result in experiment [1], in experiment [2], in [3], in experiment [4], in experiment [5] and in experiment [6] was inactive. For the same compound, the result in experiment [7], in experiment [8], in experiment [9], in [10], in experiment [11] and in [12] was inactive. Also, the outcome in [13], in [14], in experiment [15], in experiment [16], in experiment [17] and in [18] was inactive. Besides, in experiment [19], the outcome was inactive.

For the compound `CCCCCCCCOc1ccc(C(=O)c2ccccc2)c(O)c1`, the outcome in [1], in experiment [2], in [3], in experiment [4], in experiment [5] and in [6] was inactive. For the same compound, the outcome in experiment [7], in experiment [8], in experiment [9], in experiment [10], in [11] and in experiment [20] was inactive. For the same compound, the outcome in [12], in experiment [13], in experiment [14], in experiment [15], in experiment [16] and in [18] was inactive. Besides, the outcome in experiment [19] was inactive. Moreover, in experiment [17], the AC50 is 20 µM (active).

`CC(C)(c1cc(Br)c(O)c(Br)c1)c1cc(Br)c(O)c(Br)c1`: the result in experiment [1], in experiment [4], in experiment [7], in experiment [9] and in experiment [15] was inactive. Moreover, the concentration at half-maximal activity (AC50) was 33.1 µM (active) in experiment [2]; 19.1 µM (active) in experiment [3]; 30.1 µM (active) in [5]; 32 µM (active) in experiment [6]; 31.9 µM (active) in experiment [8]; 25 µM (active) in [10]. The AC50 in experiment [11] is 31.7 µM (active); in experiment [20] it was 6.23 µM (active); in experiment [12], 31.2 µM (active); in experiment [13], 29.3 µM (active); in [14], 3.85 µM (active); in [16], 11.5 µM (active). The concentration at half-maximal activity (AC50) in experiment [17] is 3.94 µM (active); in experiment [19], 5.8 µM (active).

Take `CC(C)(C)c1csc(-c2cc3cc(OCc4ccccc4CC(=O)O)ccc3o2)n1`: the result in experiment [1], in [4], in experiment [5], in experiment [7], in experiment [8] and in experiment [10] was inactive. In addition, the outcome in experiment [11], in experiment [12] and in experiment [15] was inactive. Also, the AC50 was 29 µM (active) in experiment [2]; 28.2 µM (active) in experiment [3]; 34 µM (active) in experiment [6]; 31 µM (active) in experiment [9]; 10.2 µM (active) in [20]; 15.4 µM (active) in [13]. Also, the concentration at half-maximal activity (AC50) in experiment [14] is 3.19 µM (active); in experiment [19], 17.2 µM (active).

As to `CCN(CC)C(=O)c1cc(S(=O)(=O)Cc2ccccc2)c(N2CCC(c3ccccc3)CC2)cc1N(CC)CCN(C)C`, the AC50 in experiment [1] was 24.8 µM (active); in experiment [2], 5.38 µM (active); in experiment [4], 0.138 µM (active); in [6], 7.05 µM (active); in experiment [9] it was 27.1 µM (active); in experiment [11], 29.8 µM (active). Further, the half-maximal activity concentration (AC50) in experiment [12] is 20.4 µM (active); in experiment [14], 4.27 µM (active); in experiment [18] it was 18.7 µM (active). Besides, the outcome in [3], in [5], in experiment [7], in experiment [8], in [10] and in experiment [20] was inactive. Besides, the result in [13], in [15], in experiment [16] and in experiment [19] was inactive.

Take `O=C(Nc1ccc(Cl)cc1)Nc1ccc(Cl)c(Cl)c1`: the result in [1], in experiment [5], in experiment [7], in [10], in [13] and in experiment [16] was inactive. Also, the AC50 was 2.81 µM (active) in experiment [2]; 12.3 µM (active) in [3]; 7.14 µM (active) in experiment [4]; 5 µM (active) in experiment [6]; 12.6 µM (active) in experiment [8]; 10.6 µM (active) in experiment [9]. In addition, the AC50 in experiment [11] is 9.41 µM (active); in [20] it was 0.148 µM (active); in [12], 9.76 µM (active); in experiment [14], 0.148 µM (active); in experiment [15], 1 µM (active); in experiment [18], 0.284 µM (active). Also, the concentration at half-maximal activity (AC50) in experiment [19] is 0.138 µM (active).
